Among all 52,000 compounds or so, about 4,300 (8.3%) were called active. What follows is part of a selection rich in actives, with near analogues and random picks from the rest. Values without a mark were called inactive. Cut-off read from the data, not from the text of the source: active = survival mostly below about 52% (no sharp cut-off); inactive = mostly above about 56%.

In the assay the test system is DeltatarO mutant. Nature of the assay: growth inhibition of S. aureus wild type versus tarO mutant, primary screen, teichoic acid synthesis inhibitors, RN4220, OD600 (AID 463173). Conditions: OD600, 18 h, active compounds read low, screened at 18.75 µg/mL (by protocol).
In the case of `COc1ccc(CCN2C(=O)CN(C3CCCCCC3)C(=O)C2c2ccc(OC(C)C)c(OC)c2)cc1OC` (stereo unspecified), the survival is 89%. As for `C#CCn1c(=NC(=O)c2ccc3c(c2)OCCO3)sc2cc(OC)c(OC)cc21`, the figure is 102%; as for `Cc1cccc(NC(=O)CSc2nc3ccccc3nc2N2CCOCC2)c1C`, 51%. The value for `Cn1c(=O)c2c(nc(N3CCOCC3)n2Cc2ccc(Br)cc2)n(C)c1=O` was 43% (active); that for `CCOc1ccc(-c2cc3c(=O)n(CC(=O)NCc4ccccc4)ccn3n2)cc1` was 83%. The value for `c1ccc(CN2CCCN(c3nc4c(c(NCCN5CCOCC5)n3)CCCC4)CC2)cc1` was 103%; that for `CCC12CN3CC(C)(CN(C1)C3c1ccccc1C)C2=O` (stereo unspecified) was 76%. As to `CCOc1ccc(/C=C/c2nc(C#N)c(N3CCN(CC)CC3)o2)cc1`, the survival was 70%. As for `Cc1ccc(NC(=O)c2cccc3c(=O)c4c([nH]c23)CCCC4)c(C)c1`, the figure is 69%; as for `O=C(CCCn1c(=O)c2cccn2c2ccc(F)cc21)NCc1ccc(Cl)cc1`, 38% (active); as for `COC(=O)c1ccc(Oc2nc3c(c(=O)n(C)c(=O)n3C)n2C(C)C)cc1`, 85%. As for `Cc1c(C(=O)Nc2ccccc2)sc2nc(-c3cc4ccccc4oc3=O)[nH]c(=O)c12`, the survival is 66%. As for `Cc1cc(C)cc(NC(=O)Cn2c(C(F)(F)F)nc3ccccc32)c1`, the figure is 67% (active); as for `Cc1ccc2onc(CC(=O)N3CCN(c4cccc(C)c4C)CC3)c2c1`, 39% (active). As for `COc1ccc(C(=O)NCCSc2c[nH]c3ccccc23)cc1OC`, the figure is 76%. As for `COc1ccccc1CNS(=O)(=O)c1cc(Br)cc2c1N(C(=O)C1CC1)CC2`, the figure is 58%; as for `COc1ccc(NC(=O)c2sc3nc4c(cc3c2N)CCCCCC4)cc1`, 127%. Take `Cc1ccc2oc(=O)c3cc(C(=O)Nc4ccc(C)c(F)c4)sc3c2c1`: the survival was 77%. As for `COc1ccccc1N1CCN(C(=O)CCS(=O)(=O)c2cc(Br)cc3c2N(C(=O)C2CC2)CC3)CC1`, the figure is 83%; as for `O=C(c1ccc2c(c1)N(Cc1cccc(F)c1)C(=O)c1ccccc1S2)N1CCCC1`, 88%; as for `O=C(NCCO)c1ccc(-c2nnc(Nc3ccc(OC(F)(F)Cl)cc3)c3ccccc23)cc1`, 72%. In the case of `Cc1ccc(CNC(=O)c2ccc(CSCc3c(F)cccc3Cl)o2)cc1`, the survival is 90%. Take `CCCNC(=O)Cn1c(=O)n(CC2CCC(C(=O)NC)CC2)c(=O)c2sccc21` (stereo unspecified): the survival was 87%. `COc1ccc(C(C)C)cc1S(=O)(=O)NCCc1c(C)[nH]c2ccc(C)cc12`: the survival was 84%. As for `COc1ccc(NC(=O)CC2Nc3cccc4cccc(c34)NC2=O)cc1` (stereo unspecified), the figure is 41% (active); as for `COc1ccc(OC)c(CCNC(=O)c2cnn(-c3ccccc3)c2C2CCN(C(=O)OC(C)(C)C)CC2)c1`, 73%. `CCN(c1ncnc2c1cnn2-c1cc(Cl)ccc1C)C1CCCCC1`: the survival was 73%.

For `CC(C)c1ccc(C2c3c(-c4ccccc4O)n[nH]c3C(=O)N2Cc2ccncc2)cc1` (stereo unspecified), the survival was 88%.

Turning to `Cc1cc2c(cc1C)C(C)CC(C)(C)N2` (stereo unspecified), the survival was 94%. The value for `COc1ccc(-c2oc3ncn4nc(COc5ccccc5C)nc4c3c2-c2ccc(OC)cc2)cc1` was 79%.

Regarding `O=C(NCc1cccnc1)c1cn(C2CC2)c2cc(N3CCN(C(=O)c4cccc(Cl)c4)CC3)c(F)cc2c1=O`, the survival was 1% (active). The value for `CCn1cc2nc(SCc3cc(C)ccc3C)n(Cc3ccc(C)cc3)c(=O)c2n1` was 69%. With `CCN(C1CCCCC1)S(=O)(=O)c1cccc(S(=O)(=O)N2CCCC2)c1`, the survival was 70%.

With `COc1ccc(N2CCN(C(=O)CN3C(=O)CSc4c3c(C)nn4-c3ccccc3)CC2)cc1`, the survival was 79%. With `Cc1ccc2c(Sc3ccc(Cl)cc3)c(C(=O)N3CCC(C)CC3)[nH]c2c1`, the survival was 69%. In the case of `Cc1ccnc(NS(=O)(=O)c2ccc(NC(=O)c3nc(SC(C)C)ncc3Cl)cc2)n1`, the survival is 58%. The value for `COc1ccc(CCNC(=O)CCCn2c(=O)c3ccccc3n(Cc3cccc(Cl)c3)c2=O)cc1OC` was 72%. `CCOC(=O)c1cnc2c(CC)cccc2c1NCCO`: the survival is 95%. As for `O=C(NCc1ccc(Cl)cc1)c1cnc2sc(N3CCCC3)nn2c1=O`, the figure is 72%. The value for `CCOC(=O)CNc1nnc(SCC(=O)OCC)[nH]c1=O` was 71%. As for `Cc1ccc(S(=O)(=O)Nc2ccc3c(c2)CCCN3C(=O)c2cccs2)cc1`, the figure is 75%.

In the case of `COc1ccccc1CNC(=O)c1cccn1-c1nnc(N2CCCC2)s1`, the survival was 92%.

`O=C(c1ccccc1/S(=N/S(=O)(=O)c1ccccc1)N1CCOCC1)N1CCOCC1` (stereo unspecified): the survival was 75%. On to `Cc1cccc(NC(=O)c2sc3cccc(Cl)c3c2Cl)c1`, for which the survival is 11% (active). As for `CCC(C(=O)Nc1cc(Cl)ccc1OC)n1nc(-c2ccccc2)ccc1=O` (stereo unspecified), the figure is 24% (active). The value for `COc1ccccc1Cc1nc2ccccc2nc1SCC(=O)Nc1cc(Cl)ccc1OC` was 73%. The value for `CC1CCCCC1NC(=O)CN1CCC(NC(=O)c2cccc(F)c2)CC1` (stereo unspecified) was 85%. For `COc1ccc(NC(=O)[C@@H](c2ccccc2)N2Cc3ccccc3C2=O)cc1OC`, the survival is 62%. Regarding `CCOc1ccc(NC(=O)CSc2nnc(-c3ccncc3)n2-c2ccccc2)cc1`, the survival was 122%. Consider `Cc1cc(NC(=O)c2oc3c(c2C)-c2[nH]ncc2CC3)ccc1Br`, for which the survival was 3% (active). The value for `O=C(CN1C(=O)CSC1=O)c1ccccc1` was 88%. As for `CCOC(=O)c1cnc2c(C)cc(C)cc2c1Nc1ccccc1OCC`, the figure is -1% (active); as for `CC(=O)c1ccc(NC(=O)c2cc(-c3ccc(Cl)c(Cl)c3)on2)cc1`, 47% (active). As for `COc1ccc2sc(N)nc2c1`, the figure is 93%. Consider `Cc1ccc(-c2nc(Cn3c(=O)cc(-c4ccccc4)c4c(C)nn(C)c43)c(C)o2)cc1`, for which the survival is 108%. As for `COc1ccc(OC)c(/C=C(/C#N)c2nc(-c3ccc(-c4ccccc4)cc3)cs2)c1`, the figure is 52%; as for `COc1ccc(S(=O)(=O)NCCc2sc(C)nc2C)cc1F`, 88%. As for `CC(CNC(=O)c1sc2ncccc2c1-n1cccc1)c1ccccc1` (stereo unspecified), the figure is 102%. In the case of `O=C(O)CNCc1nc2ccccc2[nH]1`, the survival was 95%. `O=C(CN1C(=O)COc2ccc(S(=O)(=O)N3CCCCCC3)cc21)N1CCN(c2cccc(Cl)c2)CC1`: the survival was 95%. With `COc1ccc(-c2cc(C(F)(F)F)nc(SCC(=O)NCc3ccc(F)cc3)n2)cc1`, the survival is 74%.

Regarding `Cc1cccc(CNC(=O)Cn2nc(C)n3c(cc4cc(F)ccc43)c2=O)c1`, the survival was 77%.

As for `COC(=O)c1ccccc1NC(=O)c1cc2c(-c3ccc(OC)c(OC)c3)nn(C)c2s1`, the survival is 97%. On to `COc1cc(OC)c(NC(=O)CSC2=Nc3ccccc3N=C(c3ccc(F)cc3)C2)cc1Cl`, for which the survival was 65%. With `COc1ccc(CCNC(=O)c2ccc3c(c2)nc2n3CCOC2)cc1OC`, the survival was -2% (active). As for `O=C1c2ccccc2C(=O)N1CCCn1nnc(-c2ccc(N3CCOCC3)cc2)n1`, the figure is 74%; as for `Cn1c(CCNC(=O)c2ccco2)nc2cc(NC(=O)COc3ccc(Cl)cc3)ccc21`, 58%; as for `CCOc1cc(CNC(=O)c2ccc(Cn3c(=O)c4cccn4c4cccnc43)cc2)ccc1OC`, 52% (active). `Cc1ccc(S(=O)(=O)c2nc(-c3ccc(F)cc3)oc2N2CCN(c3ccccc3)CC2)cc1`: the survival was 107%. For the molecule `COc1ccc(CN2CCN(c3ncnc4sc5c(c34)CCCC5)CC2)cc1F`, the survival was 33% (active). The value for `COc1ccc(-n2nc3c(N4CCC(C(=O)NCc5ccccc5C)CC4)nnc(C)c3c2C)cc1` was 90%. For the molecule `COC(=O)c1ccc(NC(=O)Cn2c(=O)oc3ccccc32)cc1`, the survival was 69%.

For `CCOC(=O)c1ccc(N2C(=O)c3n[nH]c(-c4ccco4)c3C2c2ccc(O)c(OC)c2)cc1` (stereo unspecified), the survival is 118%. For the molecule `CCOc1ccc(C(=O)Nc2nnc(S(=O)(=O)N(CC)c3ccccc3C)s2)cc1`, the survival is 44% (active). For the molecule `COCCNC(=O)CCc1c(C)n(C)c2cc(-c3cc(OC)c(OC)c(OC)c3)nn2c1=O`, the survival is 25% (active). The value for `CCOc1ccc(NC(=O)NC(C)c2c(-n3cccc3)sc3c2CCN(CC)C3)cc1` (stereo unspecified) was 96%. The value for `CCOC(=O)Cn1c(=O)n(-c2ccccc2OC)c2nc(-c3cccc(F)c3)nc(C(N)=O)c21` was 64%; that for `Cc1cc(C)nc(SCc2noc(-c3ccc(Cl)cc3)n2)n1` was 97%; that for `CC1CCN(S(=O)(=O)c2csc(C(N)=O)c2)CC1` was 85%.

Regarding `Cc1cc(C)nc(-n2nc(C)c3c2N(Cc2ccccc2C)C(=O)CC3c2ccc(Cl)cc2)n1` (stereo unspecified), the survival is 72%.

Regarding `COc1ccc(OC)c(NC(=O)CSc2cn(CC(=O)N3CCOCC3)c3ccccc23)c1`, the survival was 91%. For `CCOC(=O)CSc1nc2cc3c(cc2c(=O)n1CCCC(=O)NCCc1ccc(OC)c(OC)c1)OCO3`, the survival was -2% (active).

As for `Cc1ccc(Cl)cc1N1CCN(CCCNc2ncnc3onc(-c4ccc(F)cc4)c23)CC1`, the survival is 80%. `O=C(NCC(c1cccnc1)N1CCc2ccccc2C1)c1ccc(F)c(F)c1` (stereo unspecified): the survival is 70%.

As to `Cc1ccc(Cc2c(C)nc3c(-c4ccccc4)c(C)[nH]n3c2=O)cc1`, the survival is 0% (active). With `CSc1ncc(Cl)c(C(=O)Nc2ccc(S(=O)(=O)N3CCC(C)CC3)cc2)n1`, the survival was 62%. The value for `Cc1ccc2c(=O)cc(C(=O)N(Cc3ccc(C(C)(C)C)cc3)C3CCS(=O)(=O)C3)oc2c1` (stereo unspecified) was 35% (active); that for `CC(=O)N1CCc2cc(S(=O)(=O)NC(CC(C)C)C(=O)Nc3ccc(C(C)C)cc3)ccc21` (stereo unspecified) was 61%; that for `CCOCCc1nn2c(=O)cc(COC(=O)c3ccco3)nc2s1` was 88%. As to `COc1ccc(CSC(=N)N)cc1Cl`, the survival is 97%. As for `O=C(NCc1ccco1)c1ccc2c(c1)N(Cc1ccc(Cl)cc1)C(=O)c1ccccc1S2(=O)=O`, the figure is 89%.
